The entries come from a sample that favours hits as a whole.
Choline anaer gr = inhibitors of anaerobic choline-dependent gram-negative bacterial growth; Gram-negative bacterium anaerobic choline minimal medium, absorbance growth; active compounds read low; calls only; 55,000 compounds, 0.2% hits; AID 1963822; call rule not given here
Calls only; i = inactive; + = active, no number; ! = not active in a repeat.

SMILES	Choline anaer gr
CC(C)(C)c1ccc(S(=O)(=O)Nc2ccc(-c3nnc(-c4ccccc4)o3)cc2)cc1	i
CCc1ccc(NC(=O)N(C)CCc2noc(-c3ccc(C)cc3)n2)cc1	i
COC1C=CO[C@@]2(C)Oc3c(C)c(O)c4c(O)c(c5c(nc6cc(C)ccn65)c4c3C2=O)NC(=O)C(C)=CC=CC(C)C(O)C(C)C(O)C(C)C(OC(C)=O)C1C (stereo partly specified)	i
CC1CCCCC1NC(=O)c1sc2ncccc2c1-n1cccc1 (stereo unspecified)	i
CCn1c(=O)c2ccn(CC(=O)N3CCN(c4ccccn4)CC3)c2n(CC)c1=O	i
Cc1ccc(-c2cc3c(SCC(=O)NC4CCCCC4)nccn3n2)cc1	i
CN1CCc2c(sc(NC(=O)C3CC3)c2-c2nc3ccccc3s2)C1	i
Cc1onc(-c2ccccc2Cl)c1C(=O)N[C@@H]1C(=O)N2[C@@H]1SC(C)(C)[C@@H]2C(=O)O	+
CCCCC[C@H](O)/C=C/[C@H]1[C@H](O)CC(=O)[C@@H]1CCCCCCC(=O)O	i
Cn1c(=O)c(-c2noc(C(=O)NCc3ccccn3)n2)nn(-c2ccccc2)c1=O	i
CN1CCN(CCc2ccc(Cl)c(Cl)c2)CC1	+
COc1ccc(CCN2CC(=O)N(c3ccc(C)c(C)c3)[C@@H]3CS(=O)(=O)C[C@@H]32)cc1OC	i
CC(C)n1cnc2nc(COc3ccccc3NC(=O)Nc3cccc(F)c3)cc(=O)n21	i
CCNC(=O)N1CCC(c2nc(C)cs2)CC1	i
O=C(NC1CCCCC1)c1cccn1-c1cccnc1	i
O=c1[nH]nc(SCc2cc(=O)n3ccccc3n2)n2nc(-c3ccc(F)cc3)cc12	i
Cc1ccccc1C(=O)Nc1cccc(-c2nc(-c3ccccc3)no2)c1	i
CCN1CCCC1CNS(=O)(=O)c1ccc2c(c1)C(C)(C)CN2C(=O)C(C)C (stereo unspecified)	i
CCOc1ccc(NC(=O)C(C)Sc2nc3c(c(=O)[nH]2)CCCC3)cc1 (stereo unspecified)	i
Cc1noc2ncn(Cc3ccccc3)c(=O)c12	i
CCOC(=O)Cn1c(=O)n(-c2ccccc2)c(=O)c2cc3c(nc21)CC(C)(C)OC3	i
CCc1ccc(NC(=O)CSc2nc(-c3ccc(C(C)C)cc3)no2)cc1	i
COc1ccccc1N1CCN(C(=O)c2cc(S(=O)(=O)N3CCCCC3)cn2C)CC1	i
CCc1ccc(NC(=O)N2CC=C(c3c[nH]c4ccccc34)CC2)cc1	i
CCCCNC(=O)CSc1nc(-c2ccc(C(C)C)cc2)no1	+
SMILES	Choline anaer gr
Cc1ccc(CSc2nnc3c(=O)n(-c4ccc(Br)cc4)ccn23)cc1	i
CC(C)N1CCc2c(sc(NC(=O)C3CC3)c2-c2nc3ccccc3s2)C1	+
Cc1nc2scc(C)n2c(=O)c1NC(=O)Cc1ccc(Cl)cc1	+
CC[N+](CC)(CC)CCOc1ccc(/C=C/c2ccccc2)cc1	+!
CCCCN(C)c1ccc(NS(=O)(=O)c2ccc(Br)cc2)c(C(=O)O)c1	i
CCc1onc(C)c1C1CCCN1C(=O)c1cc(C2CC2)on1 (stereo unspecified)	i
O=S1(=O)N=CN(Cc2ccccc2F)c2ccccc21	i
Cc1nc(OCC(=O)Nc2ccc(F)cc2F)c2ccccc2n1	+
CCOc1ccc2nc(-n3nc(C)c4c3NC(=O)CC4c3cn(CC)nc3C)sc2c1 (stereo unspecified)	i
O=C(O)CCC/C=C\C[C@@H]1[C@@H](/C=C/[C@@H](O)COc2cccc(C(F)(F)F)c2)[C@H](O)C[C@@H]1O	+!
CC(C)n1c(=O)c(=O)[nH]c2cc(-c3noc(-c4ccc(F)c(Cl)c4)n3)ccc21	i
Cc1cc(N2CCC(C)CC2)nc2ccc(NC(=O)CCC(=O)N3CCCCC3C)cc12 (stereo unspecified)	i
CCCCC/C=C\C/C=C\CCCCCCCC(N)=O	i
O=C(CSc1nnc(-c2ccncc2)o1)Nc1ccc2c(c1)OCO2	+
COc1cc(C2Nc3ccc(C)cc3[C@H]3OCC[C@@H]23)cc(I)c1OC (stereo partly specified)	i
COc1cccc(C(=O)N2CCN(c3nc4c(F)cccc4s3)CC2)c1	i
CCN1CCc2nc(NC(=O)c3ccc(S(=O)(=O)N4CCc5ccccc5C4)cc3)sc2C1	+
O=c1ccn(-c2cccc(F)c2)nc1-c1nc(-c2ccc(F)cc2)no1	i
CC(Sc1nnc(-c2ccncc2)o1)C(=O)Nc1ccc2c(c1)OCCO2 (stereo unspecified)	i
CC(C)CCn1c(=O)c2sccc2n2c(SCC(=O)N3CCCC(C)C3)nnc12 (stereo unspecified)	i
CCOC(=O)Cc1ccc(NC(=O)N2CCc3c(c(C(=O)N4CCCC4)nn3C)C2)cc1	i
Cc1ccc(Cl)cc1N1CCN(C(=O)c2ccc3noc(-c4ccc(F)cc4)c3c2)CC1	i
CC1CC(C)CN(C(=O)CN2C(=O)CCCc3ccccc32)C1 (stereo unspecified)	i
CCn1cnc(S(=O)(=O)N2CCCC(C(=O)Nc3nccs3)C2)c1 (stereo unspecified)	i
Cc1[nH]c(C)c(S(=O)(=O)N2CCC(C(=O)N3CCN(C4CCCCC4)CC3)CC2)c1C(=O)N1CCCC1	+
SMILES	Choline anaer gr
O=C(NCc1ccccc1)c1cccc(N2C(=O)CCS2(=O)=O)c1	i
CCN1CCN(c2ccc(NC(=O)c3ccccc3Cl)c(C(=O)O)c2)CC1	i
O=C(CCC(=O)N1CC=C(c2c[nH]c3ccccc23)CC1)NCc1cccc(Cl)c1	+
CC(=O)Nc1sc2c(c1-c1nc3ccccc3s1)CCN(C(C)C)C2	i
CCCCC[C@H](O)/C=C/[C@@H]1[C@@H](C/C=C/CCCC(=O)O)[C@H](O)C[C@H]1O	i
CCCCN(C)c1ccc2nnc(CCc3nc(-c4ccc5c(c4)OCO5)no3)n2n1	i
COC(=O)c1scc(-c2ccc(C)cc2)c1S(=O)(=O)N1CC=C(c2ccccc2)CC1	i
Cc1nc2nc(CNc3ccc(Br)cc3)[nH]n2c(=O)c1C	i
CCOC(=O)c1ccccc1NC(=O)Cn1c(=O)c(CNc2ccc(C)cc2)cc2ccc(OC)cc21	i
